In PubChem BioAssay (NCI):
This is part of a sample that, as a whole, favours compounds with a hit. Of some 83,000 tested, about 20% had one in any assay.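 Compound tested at a single concentration for 48 hours in 96-well plates; a percent growth value below 10 was scored as active.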 Unmarked numbers belong to inactive results. Activity calls are given as the source filed them.

Test system: SN12C renal
Experiment: NCI-60 one-dose screen, 48 h (100 = growth as untreated, 0 = no growth, -100 = all killed)
Details: 10 µM unless noted

Row | Compound | growth
1 | COc1ccc(Cn2cc3c(c2-c2ccccc2)CCc2cnoc2-3)cc1OC | 49.5%
2 | Cc1ccc2c(O)c(O)cc(NC(C)CCCN)c2n1 (stereo not drawn) | 32.2%
3 | CC(C)(C)c1ccc([I+]c2ccc(C(C)(C)C)cc2)cc1 | 3.97% (active)
4 | COC(=O)/C(Br)=C/c1c[nH]c2ccc(Br)cc12 | 88.1%
5 | COC(=O)c1ccc2[nH]c(O)c(C(=Nc3ccc(N(C)C(=O)CN4CCN(C)CC4)cc3)c3cccc(OC)c3)c2c1 | 9.77% (active)
6 | C#CCCCCCCC[C@@H]1OC(=O)[C@H]([C@@H](C)CC)NC(=O)[C@@H]([C@@H](C)CC)NC(=O)CC(=O)[C@@H]1C | 94.9%
7 | COC(=O)c1ccc2[nH]c(O)c(C(=Nc3ccc(N(C)C(=O)CN4CCN(C)CC4)cc3)c3ccc(C)cc3)c2c1 | 9.81% (active)
8 | COC(=O)C(C)[C@H]1CC[C@@H]2[C@]1(C)CC=C1[C@]23C=C[C@]2(C[C@@H](OC(C)=O)CC[C@]12C)C(C(=O)OC)C3C(=O)OC (stereo partly drawn) | 100%
9 | Cc1nc2c(nnn2-c2ccccc2)c2nc(-c3ccccc3)oc(=O)c12 | 103%
10 | CC(O)C(N)=O (stereo not drawn) | 106%
11 | Nc1nc2c(c3cnccc13)C(c1cccc(Cl)c1)Cc1cnccc1-2 (stereo not drawn) | 33.8%
12 | CC(=O)OCC1O[C@@H](OC(C)=O)[C@@H](NC(=O)NS(=O)(=O)c2ccccc2)C(OC(C)=O)[C@@H]1OC(C)=O (stereo partly drawn) | 97.2%
13 | CCOC(=O)c1ccc2n1CCCc1cnc(NC(C)=O)nc1-2 | 102%
